TGFb inhibitor: inhibitors of TGF-b signaling; HepG2 CAGA-GFP TGF-b/SMAD3 reporter, GFP fluorescence, 18 h; TGF-beta stimulated, 500 pg/mL final; Potency, µM (series often up to 46.1 µM), hits mostly inhibitors; 410,000 compounds, 1.2% hits; AID 588855; further: nearly all actives have a fitted effect of over 65% in size
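Cell-based qHTS in HEPG2 carrying a CAGA-GFP Smad reporter; compounds added before 500 pg/mL final TGF-beta, 18 h incubation at 37 degrees C, GFP fluorescence quantified per cell by imaging cytometry.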
ATXN2 expr inh: ATXN2 expression inhibition | AID 1745845 | 360,000 compounds, 0.72% hits | Potency, µM (top dose mostly 57 µM), usual class: inhibitors | HEK-293 ATXN2-luciferase reporter, luminescence, 24 h; further: nearly all actives have a fitted effect of over 55% in size
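qHTS (up to 57 uM final) was run with 24 h compound exposure of reporter cells at 37 °C. Each well was multiplexed: SteadyGlo luminescence measured ATXN2-luciferase expression after a fluorogenic Gly-Phe-AFC viability readout (25 uM final).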
KB-V1 MDR tox: kills drug-selected multidrug resistant KB-V1 cells; KB-V1 MDR cells viability, CellTiter-Glo, 72 h; Potency, µM (series often up to 46.1 µM), usual class: cytotoxic; 400,000 compounds, 3.4% hits; AID 1347076; further: nearly all actives have a fitted effect of over 60% in size
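Drug-selected KB-V1 cells, grown in DMEM lacking phenol red with 10% FBS, receive compound titrations; after three days at 37 degrees C, surviving cell ATP is quantified by CellTiter-Glo luminescence and responses normalized and curve-fitted.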
ATXN viability: cell viability loss in ATXN counter-screen. S2 cells (HEK-293 line with an ATXN2-luciferase reporter) viability, CellTiter-Fluor protease fluorescence, 24 h. Potency, µM (highest dose often 56.7 µM), most hits filed as cytotoxic. 400,000 compounds, 0.49% hits. AID 651635; further: nearly all actives have a fitted effect of over 40% in size
KB-3-1 tox: kills parental KB-3-1 adenocarcinoma cells | 400,000 compounds, 1.4% hits | KB-3-1 viability, CellTiter-Glo ATP luminescence, 72 h | Potency, µM (highest dose often 46.1 µM), actives largely listed as cytotoxic | AID 1347075; further: nearly all actives have a fitted effect of over 60% in size
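Luminescent ATP read-out (CellTiter-Glo) measures survival of drug-naive KB-3-1 cells after 72 h compound exposure at 37 °C. Titration series was screened from lowest to highest concentration, with DMSO vehicle plates as background controls.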
HepG2 tox: kills HepG2 cells in TGF-b inhibitor counter-screen; HepG2 CAGA-GFP viability, ATP luminescence, 18 h; Potency, µM (highest dose often 46.1 µM), hits mostly cytotoxic; 410,000 compounds, 0.76% hits
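CellTiter-Glo luminescence gave cytotoxicity after 18 hours at 37 degrees C. The cells were HepG2 CAGA-GFP in 1% FBS DMEM, stimulated with 500 pg/mL TGF-beta after compound addition. %Activity was normalised to no-cell wells (complete cell-killing) and DMSO (no toxicity), and curves were fitted and classified.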
A number is an active result; 0 = inactive; ? = inconclusive; - = not tested or not shown. This is a sample that favours compounds with a hit; in the whole collection about 5.9% have one here. The call rests on the fitted dose curve; in most records, active means well fitted curve in the direction sought with a large enough effect; inconclusive means small, poorly fitted or top-dose-only effect, or another doubt; inactive means no such curve, though single readings can be large; an effect the other way counts as inactive or inconclusive.

SMILES	TGFb inhibitor	ATXN2 expr inh	KB-V1 MDR tox	ATXN viability	KB-3-1 tox	HepG2 tox
OCCN1CCN(Cc2ccc3c(c2)CN(Cc2ccc4ccccc4c2)CCO3)CC1	-	-	-	0	-	-
CN1/C(=C\C(=S)NC(=O)c2ccccc2Cl)C(C)(C)c2ccccc21	0	0	0	0	?	0
CNc1ncnc2c1ncn2[C@@H]1O[C@H](CO)[C@@H](O)[C@H]1O	?	0	0	0	0	0
Cc1cnc(NC(=O)Cc2ccc(S(=O)(=O)N3CCOCC3)s2)s1	0	0	23µM	0	0	0
CCN(CC)C(=S)SCC(=O)c1ccc(F)cc1	0	0	18µM	0	?	0
O=C(NCCc1nnc2n1CCN(Cc1ccc3c(c1)CCO3)CC2)c1ccco1	-	-	-	0	-	-
CCOC(=O)COc1ccc2c3c(c(=O)oc2c1C)CCC3	0	0	0	0	0	0
CC(C)C(=O)N1c2nc(-c3ccco3)nn2C2(CCCCC2)[C@@H]2CCCC[C@@H]21	0	-	-	-	-	0
CC(=O)OCc1cnc(C)c2oc(=O)c(C(=O)Nc3cccc(F)c3)cc12	0	0	0	0	0	0
NS(=O)(=O)c1ccc(NC(=O)c2nc(S(=O)(=O)Cc3ccccc3F)ncc2Cl)cc1	?	-	0	-	0	0
O=C(CSc1nc(-c2cccs2)nc2cc(=O)[nH]n12)Nc1ccccc1Cl	0	0	0	0	0	0
O=C(CCSc1ccc(Cl)cc1)N1CCN(S(=O)(=O)c2ccccc2)CC1	0	0	21µM	0	0	0
CCOC(=O)/C(=C\c1ccccc1)C(=O)c1cc(C(C)=O)c(Nc2ccccc2)s1	0	11µM	?	20µM	0	3.2µM
Oc1c(C(c2ccccc2)N2CCN(c3cccc(Cl)c3)CC2)sc2nc(-c3ccco3)nn12 (stereo not given)	?	-	-	-	-	0
O=C(NC1CCCCC1)C(c1ccncc1)n1c(=O)c(-c2cc3ccccc3[nH]2)nc2ccccc21 (stereo not given)	-	-	16µM	-	21µM	-
COc1ccccc1CNC(=O)c1ccc(-c2ccccc2C(F)(F)F)o1	?	0	0	0	0	0
CC(C)(C)C(=O)NC(=S)NNC(=O)c1ccc(-c2ccccc2)cc1	10µM	-	9.2µM	?	?	0
COC(=O)c1cc(S(=O)(=O)N2CCOCC2)c(Cl)cc1N1CCOCC1	?	0	0	0	0	0
O=C(CCC1CCN(C(=O)C2CC=CCC2)CC1)Nc1ccccc1 (stereo not given)	0	-	16.4µM	0	0	0
CC(=O)NCCNC(=O)CCCc1nnc2n(CC(C)C)c(=O)c3sccc3n12	0	-	-	-	-	0
CCc1cccc(C)c1Nc1c(-c2cccc(O)c2)nc2cnccn12	11µM	0	0	0	0	0
O=C(CC1N=C2c3ccccc3N=C(SCC(=O)Nc3ccccc3F)N2C1=O)NCc1ccc2c(c1)OCO2 (stereo not given)	?	0	0	0	0	0
C=CCOC(=O)/C(=C/c1cccc2ccccc12)NC(=O)c1ccccc1	0	0	8.2µM	0	0	0
C/C(=N\NC(=S)NC1CCCCC1)c1ccc(O)cc1	0	0	?	0	16.4µM	0
COc1cc(NC(=O)c2ccc(COc3ccccc3Br)o2)cc(OC)c1OC	0	0	7.3µM	0	0	0
SMILES	TGFb inhibitor	ATXN2 expr inh	KB-V1 MDR tox	ATXN viability	KB-3-1 tox	HepG2 tox
COc1ccc(Cn2c(C(=O)O)c(CNCCc3cccs3)c3ccc(C)cc32)cc1	0	?	0	32µM	0	0
O=C(CCCn1c(=O)c2cccn2c2ccccc21)NCc1ccccc1Br	0	-	-	-	-	0
Cc1ccc(-n2[nH]c(C)c(C=Nc3ccc(C)cn3)c2=O)cc1	0	0	?	0	?	4µM
Cc1ccc(-c2nc3ccc(Cl)cn3c2CC(C)(C)C)cc1	0	?	0	0	0	0
NC(=O)COc1ccc(Nc2nnc(-c3ccc(O)cc3)c3ccccc23)cc1	0	0	0	0	0	0
O=C(NCCCN1CCOCC1)c1ccc2c(c1)N(Cc1cccc(Cl)c1)C(=O)c1ccccc1S2	?	-	-	-	-	11µM
COc1ccc(C(NC(=O)CC(C)C)c2c(O)ccc3ccccc23)cc1 (stereo not given)	?	-	0	0	?	0
O=c1cc(-c2ccccc2)[nH]c2cc(Cl)ccc12	0	0	?	?	?	0
O=C(COc1ccccc1)Nc1ccc2nc(SCC(=O)N3CCOCC3)sc2c1	0	-	-	-	-	0
CCCCn1c(=N)c(S(=O)(=O)c2ccc(Cl)cc2)cc2c(=O)n3cccc(C)c3nc21	0	0	?	?	0	0
CCOC(=O)[C@]12CCC=C1N(Cc1ccc(Cl)cc1Cl)C(=O)[C@H](CC(=O)NCc1ccc(OC)c(OC)c1)C2	-	?	5.2µM	?	7.3µM	-
CCC1CN(C(=O)Nc2cc(OC)cc(OC)c2)c2ccccc2S1 (stereo not given)	?	0	0	0	0	0
NC(=O)C1CCN(C(=O)c2ccccc2NC(=O)c2nsc3ccccc23)CC1	0	-	0	-	0	0
CCCS(=O)(=O)c1nnnn1-c1cccc(OC)c1	?	?	0	-	0	17.8µM
O=C(Nc1ccc(N2CCN(C(=O)c3cccs3)CC2)c(Cl)c1)c1ccco1	0	0	3.66µM	0	?	0
CN(C)C(=O)/C(=C/c1cn(-c2ccccc2)nc1-c1cccc([N+](=O)[O-])c1)NC(=O)c1ccccc1	0	0	0	0	0	0
CCC(CC)c1nc(C#N)c(NCc2ccccc2)o1	?	0	?	0	15µM	0
CN1C(=O)CSc2ccc(NC(=O)N3CCc4ccccc43)cc21	0	0	16.4µM	0	0	0
CCN(CC)CCNC(=O)C(=O)Nc1ccc2c(c1)N(S(=O)(=O)c1cccs1)CCC2	0	0	0	0	0	0
O=C(NCCN1CCC(n2c(=O)[nH]c3ccccc32)CC1)c1ccc(Cl)c(Cl)c1	-	18µM	21µM	?	?	-
O=C(Nc1ccc(OC(F)(F)F)cc1)N1CCc2nc(NCc3cccc(Oc4ccccc4)c3)ncc2C1	?	0	13µM	0	?	0
